Experimental data: PubChem BioAssay (NCATS)
Inconclusive results are not listed. The source made the active and inactive calls. Calls follow the shape of the dose curve; as a rule, active = well fitted inhibition curve with a large enough effect; inconclusive = small, poorly fitted or top-dose-only effect; inactive = no such curve, though single readings can be large or run the other way.

Test: Primary qHTS for inhibitors of La Crosse Virus (LACV) - induced cell death in SH-SY5Y cells (AID 1508616);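 also: top concentration of the series differs between compounds; higher means more rescue of cells from virus-induced death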
Conditions: SH-SY5Y LACV cytopathicity rescue, ATP luminescence, 6 d; series mostly up to 4.29 µM
Text: Assay Provider: Karin Peterson Ph.D.
National Institute of Allergy and Infection Diseases, National Institute of Health
La Crosse Virus (LACV) is a California serogroup mosquito-borne arbovirus, family Peribunyaviridae, which is an endemic pathogen in North America and can induce a rare, life-threatening neurological disease in children. LACV was first isolated in the early 1960s, from a summer "rural encephalitis" case in La Crosse, Wisconsin, USA. Since then, LACV encephalitis cases have been found in more than twenty states, with most cases in the Mississippi and Ohio River basins. The life cycle of LACV is maintained between the vector, the eastern tree-hole mosquito Aedes triseriatus, and vertebrate hosts including eastern gray squirrels (Sciurus carolinensis) and chipmunks (Tamiasstriatus grinseus). […] Most LACV infections in humans are asymptomatic or induce mild clinical symptoms of fever, headache, lethargy and vomiting. However, in some cases LACV can cause severe neuroinvasive disease, including encephalitis, meningitis, and meningoencephalitis, requiring hospitalization. To date, there is neither a licensed vaccine nor a Food and Drug Administration (FDA) approved antiviral therapy available to prevent or treat LACV encephalitis. The primary treatment for viral encephalitis is palliative care due to the lack of therapeutics. In the current study, we conducted a screen of 4,096 FDA approved and bioactive small molecules against LACV, by screening for rescue of LACV-induced cell death in SH-SY5Y cells.
LACV-induced cytopathicity assay
SEQUENCE No. (1,2, 3, etc.); […] (e.g., Cells, Incubation, Reagent, etc.); VALUE and DESCRIPTION.
1. Reagent; 2 uL; Cell solution.
3. Compounds; 23nL; Compound library
4. Reagent; 12 uL; LACV virus
6. Reagent; 24 uL; ATPLite (PerkinElmer)
7. Time; 5 min; Room temperature
8. Detection; Luminescence; View
NOTES (numbers refer to sequence above)
1. Seed 6000 SH-SY5Y cells (ATCC CRL-2266) in 2 microL/well media (DMEM/F12 10% FBS, 1x L-Glutamine, 1x Pyruvate, 1x NEAA, 1x Pen/Strep) in 384-well assay plates (tissue culture treated, white, solid bottom).
2. Incubate at 37 degrees C with 5% CO2 for 24 hr.
3. Dispense 23 nL/well compounds in DMSO via pin transfer.
4. Dispense 12 microL/well of LACV (LACV/human/1978) in media at 0.01 MOI.
5. Incubate at for 6 days at 37C 5% CO2
6. Dispense 24 microL/well of ATPLite 1step Luminescence assay system (PerkinElmer).
7. Incubate for 5 min at room temperature.
8. Read luminescence signal (Viewlux plate reader, PerkinElmer). Data was normalized with DMSO control wells containing LACV as 0%, and DMSO control wells without virus as 100%.

Row | SMILES | outcome
1 | CCCC(O)C(CC)CO (stereo not given) | inactive
2 | COc1ccc2cc(CCC(C)=O)ccc2c1 | inactive
3 | Nc1c2c(nc3c1CCC3)CCCC2 | inactive
4 | Cc1onc(-c2ccccc2)c1-c1ccc(S(N)(=O)=O)cc1 | inactive
5 | CCCCCC(N)=O | inactive
6 | CC1(C)[C@@H](OC(=O)CCC(=O)O)CC[C@]2(C)[C@H]3C(=O)C=C4[C@@H]5C[C@@](C)(C(=O)O)CC[C@]5(C)CC[C@@]4(C)[C@]3(C)CC[C@@H]12 | inactive
7 | O=c1[nH]cnc2nc[nH]c12 | inactive
8 | Cc1cc(C)c(NC(=O)CN(CC(=O)O)CC(=O)O)c(C)c1Br | inactive
9 | O=S1(=O)OC(c2ccc(O)cc2)(c2ccc(O)cc2)c2ccccc21 | inactive
10 | C[C@]1(Cn2ccnn2)[C@H](C(=O)O)N2C(=O)C[C@H]2S1(=O)=O | inactive
11 | NS(=O)(=O)c1cc2c(cc1C(F)(F)F)NCNS2(=O)=O | inactive
12 | O=C1c2ccccc2S(=O)(=O)N1CCCCN1CCN(c2ncccn2)CC1 | inactive
13 | CC1CC(OC(=O)c2ccccc2O)CC(C)(C)C1 (stereo not given) | inactive
14 | Cn1c(=O)c2c(ncn2CCO)n(C)c1=O | inactive
15 | O=C(O)c1cc(=O)c2ccccc2o1 | inactive
16 | COc1ccc(-c2cc(=O)c3c(O)cc(O[C@@H]4O[C@H](CO[C@@H]5O[C@@H](C)[C@H](O)[C@@H](O)[C@H]5O)[C@@H](O)[C@H](O)[C@H]4O)cc3o2)cc1O | inactive
17 | OCCN1C[C@H](O)[C@@H](O)[C@H](O)[C@H]1CO | inactive
18 | C[N+]1(C)CCCC(OC(=O)C(O)(c2ccccc2)c2ccccc2)C1 (stereo not given) | inactive
19 | Cc1c(NC(=O)c2cccnc2)c(=O)n(-c2ccccc2)n1C | inactive
20 | O=C(O)CCCCC1CCSS1 (stereo not given) | inactive

Row | SMILES | outcome
21 | Cc1cc(OI)c(C(C)C)cc1-c1cc(C(C)C)c(OI)cc1C | inactive
22 | Cc1cccc(C(=O)O)c1O | inactive
23 | O=C(/C=C/c1ccc(O)c(O)c1)O[C@@H]1C[C@@](OC(=O)/C=C/c2ccc(O)c(O)c2)(C(=O)O)C[C@@H](O)[C@@H]1O | inactive
24 | CC(CN(C)C)C(C)(O)Cc1ccc(Cl)cc1 (stereo not given) | inactive
25 | O=C(O)CCCc1ccccc1 | inactive
26 | Cc1c(NC(C)C)c(=O)n(-c2ccccc2)n1C | inactive
27 | CCN(CC)CCc1nc(-c2ccccc2)no1 | inactive
28 | CC1(C)S[C@@H]2[C@H](NC(=O)C(C(=O)O)c3ccccc3)C(=O)N2[C@H]1C(=O)O (stereo not given in full) | inactive
29 | CC[C@H](C)[C@H](N)C(=O)O | inactive
30 | OC[C@@H](O)[C@@H](O)[C@H](O)[C@H](O)CO | inactive
31 | Cc1c(Cn2ccnc2)c2ccccc2n1CCC(=O)O | inactive
32 | CC(C)C[C@@H](N)C(=O)O | inactive
33 | Cc1cccc(Nc2ccccc2C(=O)O)c1C | inactive
34 | C[C@@H]1O[C@@H](OC[C@H]2O[C@@H](Oc3c(-c4ccc(O)c(O)c4)oc4cc(O)cc(O)c4c3=O)[C@H](O)[C@@H](O)[C@@H]2O)[C@H](O)[C@H](O)[C@H]1O | inactive
35 | NC(=O)NS(=O)(=O)c1ccc(N)cc1 | inactive
36 | Cc1ccsc1/C=C/C1=NCCCN1C | inactive
37 | O=C(O)/C=C/c1ccc(Cn2ccnc2)cc1 | inactive
38 | O=C(O)c1ccc[n+]([O-])c1 | inactive
39 | CC(C)(C)C(=O)OCOC(=O)[C@@H]1N2C(=O)[C@@H](NC(=O)[C@H](N)c3ccccc3)[C@H]2SC1(C)C | inactive
40 | NC(=O)NC1NC(=O)NC1=O (stereo not given) | inactive
